In the library only some 3.8% were active in any assay of this set; here they are far more common.
S2 tox – cell viability loss in ATXN counter-screen | S2 cells (HEK-293 line with an ATXN2-luciferase reporter) viability, CellTiter-Fluor protease fluorescence, 24 h | Potency, µM (doses to about 56.7 µM), usual class: cytotoxic | 0.49% of 400,000 active | AID 651635; further: nearly all actives have a fitted effect of over 40% in size
ATXN2 expr inh – inhibitors of ATXN2 expression; AID 1745845; HEK-293 ATXN2-luciferase reporter, luminescence, 24 h; 0.72% of 360,000 active; Potency, µM (titrated, usually from 57 µM), usual class: inhibitors; further: nearly all actives have a fitted effect of over 55% in size
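ATXN2-luciferase reporter cells (luciferase flanked by upstream and downstream ATXN2 gene portions) were treated 24 h at 37 °C with compounds at up to 57 uM. SteadyGlo luminescence gave expression; GF-AFC fluorescence gave viability.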
HT1080-NT tox – kills 2HG-producing HT-1080-NT fibrosarcoma cells. HT-1080-NT fibrosarcoma viability, CellTiter-Glo ATP luminescence, 48 h. Potency, µM (highest dose often 46.1 µM), hits mostly cytotoxic. 1.6% of 360,000 active;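 further: NT is the 2HG producing partner of a matched IDH1 knockdown line; nearly all actives have a fitted effect of over 55% in size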
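HT-1080-NT fibrosarcoma cells (2HG-overproducing), 750 cells/well in RPMI with 5% FBS, dosed after 2 h and incubated 48 h at 37C. CellTiter-Glo luminescence normalized to DMSO and no-cell wells; concentration-response curves fitted and classed.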
TGFb inhibitor – inhibitors of TGF-b signaling; 1.2% of 410,000 active; HepG2 CAGA-GFP TGF-b/SMAD3 reporter, GFP fluorescence, 18 h; TGF-beta stimulated, 500 pg/mL final; Potency, µM (titrated, usually from 46.1 µM), usual class: inhibitors; further: nearly all actives have a fitted effect of over 65% in size
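HEPG2 CAGA-GFP, 1000 cells/well; 2 h settle, 37 C; cpd via pin tool; TGF-b 500 pg/mL final; 18 h, 37 C; GFP imaging ex488/em500-530; %Activity normalised to -TGF-b and +DMSO controls; CRC fit, curve class.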
HT1080 IDH1KD tx – HT-1080 IDH1 knockdown cell toxicity (counter line). HT-1080 IDH1 knockdown viability, ATP luminescence, 48 h. 2% of 360,000 active. Potency, µM (doses to about 46.1 µM), most hits filed as cytotoxic
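Knockdown cells (IDH1KD HT-1080) received compounds 2 h after plating at 750 cells/well and were kept 48 h at 37 °C in 5% FBS RPMI. A CellTiter-Glo luminescence read gave % activity for curve fitting.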
HepG2 viability – kills HepG2 cells in TGF-b inhibitor counter-screen. Potency, µM (doses to about 46.1 µM), usual class: cytotoxic. 0.76% of 410,000 active. AID 588856. HepG2 CAGA-GFP viability, ATP luminescence, 18 h
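CellTiter-Glo luminescence gave cytotoxicity after 18 hours at 37 degrees C. The cells were HepG2 CAGA-GFP in 1% FBS DMEM, stimulated with 500 pg/mL TGF-beta after compound addition. %Activity was normalised to no-cell wells (complete cell-killing) and DMSO (no toxicity), and curves were fitted and classified.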
Each line names hits and unclear results; the compound was inactive in the other large screens. The call rests on the fitted dose curve; in most records, active means well fitted curve in the direction sought with a large enough effect; inconclusive means small, poorly fitted or top-dose-only effect, or another doubt; inactive means no such curve, though single readings can be large; an effect the other way counts as inactive or inconclusive.

CC(=O)Nc1nc2ccccc2n1Cc1ccc(Cl)cc1	S2 tox 25.1µM, ATXN2 expr inh 17.8µM, HT1080-NT tox inconclusive, TGFb inhibitor inconclusive, HT1080 IDH1KD tx 16.4µM
CC(=O)Nc1ccc(NC(=O)COc2cc(O)c3c(c2)OC(C)(C)CC3=O)cc1	none
COc1ccc(CCC(=O)NC2CC(=O)N(c3ccc(C)cc3)C2)cc1 (stereo not drawn)	none (no result: S2 tox, ATXN2 expr inh, HT1080-NT tox, HT1080 IDH1KD tx)
CN(C(=O)c1cc2nc(-c3ccc4c(c3)OCO4)cc(C(F)(F)F)n2n1)c1ccc(OC(F)(F)F)cc1	none (no result: HT1080-NT tox, HT1080 IDH1KD tx)
CCC(=O)NC1=C(Cl)C(=O)C(NC(=O)CC)=C(Cl)C1=O	HT1080-NT tox inconclusive, TGFb inhibitor inconclusive, HT1080 IDH1KD tx 18µM (no result: S2 tox, ATXN2 expr inh)
COc1cc(OC)nc(Nc2nc(C(N)Cc3ccc(Cl)cc3)cs2)n1 (stereo not drawn)	ATXN2 expr inh 32µM, HT1080-NT tox 23µM, TGFb inhibitor inconclusive, HT1080 IDH1KD tx inconclusive, HepG2 viability 11µM (no result: S2 tox)
COc1ccc(N(C(=O)/C=C\C(=O)Nc2ccc(C)cc2)C(C(=O)NCc2ccco2)c2ccc(C)cc2)cc1 (stereo not drawn)	none (no result: S2 tox, ATXN2 expr inh, HT1080-NT tox, HT1080 IDH1KD tx)
CC(C)CC1NC(=S)N(Cc2ccccc2)C1=O (stereo not drawn)	S2 tox inconclusive, HT1080-NT tox inconclusive, TGFb inhibitor 5µM, HT1080 IDH1KD tx inconclusive (no result: ATXN2 expr inh)
CCOc1ccccc1NC(=O)Cn1c(=O)n(CCCCC(=O)NCCCOC)c(=O)c2ccccc21	none (no result: HT1080-NT tox, HT1080 IDH1KD tx)
Cc1cc(O)c2c(c1O)C(=O)[C@]13C(=C2O)C(=O)[C@@H]2[C@@H](O)[C@H]1[C@@H]1[C@H](O)[C@H]3C(=O)C3=C(O)c4c(O)cc(C)c(O)c4C(=O)[C@]312	S2 tox inconclusive, ATXN2 expr inh inconclusive, HT1080-NT tox 0.73µM, TGFb inhibitor inconclusive, HT1080 IDH1KD tx 0.92µM
CCCC(O)(c1ccc(Cl)cc1)C(CN1CCOCC1)c1ccccc1 (stereo not drawn)	S2 tox inconclusive, TGFb inhibitor 13µM
O=C(O)CSc1cc(NS(=O)(=O)c2ccc(Br)cc2)c2ccccc2c1O	HT1080-NT tox 21µM, TGFb inhibitor inconclusive, HT1080 IDH1KD tx 16µM (no result: ATXN2 expr inh)
CNCCC=C1c2ccccc2C=Cc2ccccc21	S2 tox inconclusive, HT1080-NT tox 21µM, HT1080 IDH1KD tx 15µM
Cc1nc2ccccc2c(=O)n1-c1ccc(NC(=O)C(F)(F)F)cc1	TGFb inhibitor inconclusive (no result: HT1080-NT tox, HT1080 IDH1KD tx)
O=C(CCc1nc2ccccc2c(=O)[nH]1)NNC(=O)c1cccc(Cl)c1	none
Cc1cccc(OCC(=O)NCC2(N3CCN(C)CC3)CCCCC2)c1C	none (no result: S2 tox, ATXN2 expr inh, HT1080-NT tox, HT1080 IDH1KD tx)
Cc1cc(C)c(CN2CCN(C(=O)Cn3cnc(C(=O)Nc4ccc(C)c(C)c4)n3)CC2)c(C)c1	S2 tox inconclusive, ATXN2 expr inh inconclusive, HT1080-NT tox inconclusive, TGFb inhibitor 16µM
O=C(Nc1ccc(OCCO)cc1)c1csc([C@@H]2O[C@H](CO)[C@H](O)[C@H](O)[C@H]2O)n1	none
CC(=O)c1cccc(-c2csc3ncnc(Sc4nnnn4C)c23)c1	S2 tox 7.94µM, ATXN2 expr inh 6.31µM, TGFb inhibitor 6.31µM (no result: HT1080-NT tox, HT1080 IDH1KD tx)
Cc1ccccc1C(=O)NNC(=O)C(=O)N1CCCCC1	none
Cc1ccccc1-c1noc(N)c1C#N	HT1080-NT tox inconclusive, HT1080 IDH1KD tx 10µM
CCN(CC)CCn1c(NC(=O)c2ccc(C)cc2)nc2ccccc21	HT1080-NT tox inconclusive
CC(C)c1ccc2c(c1)NC(c1ccc(F)cc1)=NC(c1cccs1)=N2	S2 tox inconclusive, TGFb inhibitor inconclusive (no result: HT1080-NT tox, HT1080 IDH1KD tx)
CCn1c2ccccc2c(=O)c2ccccc21	none (no result: S2 tox)
CCN(CC)C(=O)c1ccc2nc([C@H]3C[C@H](O)[C@@H](CO)O3)[nH]c2c1	none
O=C(Nc1ccc(Oc2c(F)c(F)c(F)c(F)c2F)cc1)OC1CCN2Cc3ccccc3N=C12 (stereo not drawn)	S2 tox inconclusive, ATXN2 expr inh inconclusive, HT1080-NT tox inconclusive, TGFb inhibitor 10µM, HT1080 IDH1KD tx inconclusive, HepG2 viability 10µM
Cc1ccc2c(c1)c1c3n2CCN=C3CCC1	none
Fc1ccc2cnc(-c3ccccc3)c(-c3ccc(C(F)(F)F)cc3)c2c1	none
CCN1CCc2c(sc(NC(=O)c3cc4ccccc4cc3OC)c2C(N)=O)C1	HT1080-NT tox 6.51µM, TGFb inhibitor inconclusive, HT1080 IDH1KD tx 8.2µM
COc1ccc(/C=C/CN2CCCC(CO)(Cc3cccc(Cl)c3)C2)cc1 (stereo not drawn)	HT1080-NT tox inconclusive, TGFb inhibitor inconclusive, HT1080 IDH1KD tx 23µM
CCOC(=O)c1ccc(N2C(=O)c3n[nH]c(-c4ccco4)c3C2c2ccc(O)c(OCC)c2)cc1 (stereo not drawn)	S2 tox inconclusive, ATXN2 expr inh inconclusive, TGFb inhibitor 16µM (no result: HT1080-NT tox, HT1080 IDH1KD tx)
